Structures are written as SMILES. This is part of a sample that, as a whole, favours compounds with a hit. Of some 79,000 tested, about 15% had one in any assay. A number with no mark means an inactive call. Activity calls are given as the source filed them. Cut-off read from the data, not from the text of the source: active = growth inhibition above about 70%; inactive = the rest.

The first experiment in a line: NCI Yeast Anticancer Drug Screen. Data for the mec2-1 strain (AID 157). The settings on record: S. cerevisiae mec2-1 strain, at 50.0 µM, hits give high values. Put shortly:
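Mutant yeast (mec2-1) grown with compound; growth inhibition relative to vehicle control reported.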
As to `Clc1ccc(C(CI)c2ccccc2Cl)cc1` (stereo not given), the growth inhibition was 11.3%.
As for `O=C1NC(=O)C(c2ccc3c(c2)OCO3)N1` (stereo not given), the growth inhibition was -10.6%.
Still for that read-out and setting: to `Cc1ccc(N=C2SC(c3ccc(C)cc3)(c3ccc(C)cc3)c3ccccc32)cc1` belongs 11.2%; to `NC(=S)NNC(=O)/C(=C/c1ccc(/C=C(\NC(=O)c2ccccc2)C(=O)NNC(N)=S)cc1)NC(=O)c1ccccc1`, 27%.
On to `CC1=CC(=O)[C@@H](O)[C@]2(C)[C@H]3[C@@]4(O)OC[C@]35[C@H]([C@@H](CO)[C@H]4O)[C@@H](OC3OC(CO)C(O)C(O)C3O)C(=O)O[C@@H]5C[C@@H]12` (stereo not given in full), for which the growth inhibition is -14.5%.
For the molecule `O=C1CCCCC1COCC1CCCCC1=O` (stereo not given), the growth inhibition was 2.65%.
On the same count and under the same terms, to `CC(=O)c1nc2ccccc2n1CC(=O)c1ccc(Cl)cc1` belongs 11.3%.
The same measure, in the same setting: to `Cc1cc(C)c(NC(=O)Nc2ccccc2F)cc1C` belongs 19.6%.
In the case of `CCCCC(CC)C(=S)N1CCOCC1` (stereo not given), the growth inhibition is -30.4%.
As for `Nc1ccc2[nH]cc(CCC(=O)O)c2c1`, the growth inhibition is -6.95%.
For the molecule `O=C1c2c(nc3ccccc3c2-c2ccccc2)CN1Nc1ccccc1`, the growth inhibition is -24.9%.
Still for that read-out and setting: the value for `NC(=O)c1cc(Br)ccc1O` was -12.7%; that for `C1CC(CCN2CCOCC2)CCN1` was -46.6%; that for `COc1ccc(C(=O)C(C)C(O)C(=O)O)c(O)c1C` (stereo not given) was 14.9%.
For `N#CC(=O)Nc1ccc(Cl)c(Cl)c1`, the growth inhibition was -11.2%.
As for `Cc1ccccc1C(=O)NNC(=O)c1cccc2ccccc12`, the growth inhibition is -24.9%.
The same measure, in the same setting: to `CC(C)(C)C1CCC2c3c([nH]c4ccccc34)C3C(=O)N(c4ccc(Cl)cc4)C(=O)C3C2C1` (stereo not given) belongs -20%; to `O=C1C(=C(c2ccc([N+](=O)[O-])cc2)N2CCOCC2)C(=O)c2ccccc21`, 0.4%; to `Clc1c(-c2ccccc2)oc2nc3ccccc3nc12`, 6.85%.
On to `CC(NC(=O)C(CC(=O)OCc1ccccc1)NC(=O)OCc1ccccc1)c1ccccc1` (stereo not given), for which the growth inhibition was -20.5%.
With `CCC(C)(O)C(C)(O)CC` (stereo not given), the growth inhibition was -13.8%.
Regarding `Cc1nc2ccccc2c(=O)n1NC(=O)c1ccccc1O`, the growth inhibition was -53.6%.
`COC1(C)CCC2(O)C(=O)OC3C(O)COC32O1` (stereo not given): the growth inhibition is -4.9%.
Consider `CCOC(=O)c1ccc(NC(=S)NC(=O)c2cccc([N+](=O)[O-])c2)cc1`, for which the growth inhibition is 6.55%.
The same measure, in the same setting: the value for `C=CCOc1ccc(S(=O)(=O)c2ccc(OCC=C)cc2)cc1` was -7.9%; that for `COc1cccc2c(Cl)c3ccc(Cl)cc3nc12` was 5.25%.
As for `CCN(CC)Cc1ccccc1CO`, the growth inhibition is 6.15%.
For `NC(=O)NNC(=O)NC12CC3CC(CC(C3)C1)C2`, the growth inhibition was -11.8%.
Same read-out and setting: to `CCCCCCC(=O)OCC` belongs -3.4%; to `CCCCCCCCCCCCCCCCN` (tested in a mixture with another compound), -11.1%; to `Cc1c2c(cc3c1[nH]c1ccccc13)C(=O)c1ccccc1C2=O`, 68.5%.
On the same count and under the same terms, to `O=C1c2cc3c(cc2C(=O)c2[nH]c(=O)ccc21)CCCC3` belongs 25.9%; to `COc1cc2c3c(c1)[nH]c(=S)n3C(=O)CS2`, -30.1%.
Still for that read-out and setting: to `Cc1cc([N+](=O)[O-])cnc1Cl` belongs -22.2%.
For the molecule `Clc1ccccc1/C=C(/c1ccccc1)c1ccccn1`, the growth inhibition was 12.3%.
As for `Nc1cnc(Nc2cccc3ccccc23)o1`, the growth inhibition is -35.3%.
For the molecule `S=c1[nH]c2ccccc2n2cccc12`, the growth inhibition is -7.15%.
Same read-out and setting: to `c1ccc(CCc2nccc3ccccc23)cc1` belongs -0.55%; to `N#C/C(=C\Nc1ccccn1)C(=O)c1ccco1`, -19.8%; to `CC/C(CC(=O)CCC(=O)Nc1ccccc1[N+](=O)[O-])=N/NC(=O)C[n+]1ccccc1`, 6.9%.

Another experiment is described as follows: NCI Yeast Anticancer Drug Screen. Data for the sgs1 mgt1 strain (AID 161).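 Note: 0% = growth of cultures given vehicle only.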 The settings on record: S. cerevisiae sgs1 mgt1 strain, at 50.0 µM, hits give high values. Put shortly:
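Growth of a repair-deficient yeast mutant was monitored after compound treatment and expressed as inhibition relative to vehicle-treated cultures.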
With `Clc1ccc(C(CI)c2ccccc2Cl)cc1` (stereo not given), the growth inhibition is 12.3%.
Consider `O=C1NC(=O)C(c2ccc3c(c2)OCO3)N1` (stereo not given), for which the growth inhibition is -6%.
As to `Cc1ccc(N=C2SC(c3ccc(C)cc3)(c3ccc(C)cc3)c3ccccc32)cc1`, the growth inhibition was -3.9%.
For `NC(=S)NNC(=O)/C(=C/c1ccc(/C=C(\NC(=O)c2ccccc2)C(=O)NNC(N)=S)cc1)NC(=O)c1ccccc1`, the growth inhibition was 29.3%.
With `CC1=CC(=O)[C@@H](O)[C@]2(C)[C@H]3[C@@]4(O)OC[C@]35[C@H]([C@@H](CO)[C@H]4O)[C@@H](OC3OC(CO)C(O)C(O)C3O)C(=O)O[C@@H]5C[C@@H]12` (stereo not given in full), the growth inhibition is -19.2%.
With `O=C1CCCCC1COCC1CCCCC1=O` (stereo not given), the growth inhibition was -2.15%.
Take `CC(=O)c1nc2ccccc2n1CC(=O)c1ccc(Cl)cc1`: the growth inhibition is 18.9%.
For `Cc1cc(C)c(NC(=O)Nc2ccccc2F)cc1C`, the growth inhibition is 14.3%.
For `CCCCC(CC)C(=S)N1CCOCC1` (stereo not given), the growth inhibition is -18.8%.
The same measure, in the same setting: the value for `Nc1ccc2[nH]cc(CCC(=O)O)c2c1` was -4.45%.
With `O=C1c2c(nc3ccccc3c2-c2ccccc2)CN1Nc1ccccc1`, the growth inhibition is -9.45%.
On to `NC(=O)c1cc(Br)ccc1O`, for which the growth inhibition was 6.9%.
`C1CC(CCN2CCOCC2)CCN1`: the growth inhibition was -17.3%.
As for `COc1ccc(C(=O)C(C)C(O)C(=O)O)c(O)c1C` (stereo not given), the growth inhibition is -1.25%.
Still for that read-out and setting: the value for `N#CC(=O)Nc1ccc(Cl)c(Cl)c1` was -14.6%; that for `Cc1ccccc1C(=O)NNC(=O)c1cccc2ccccc12` was 7.9%; that for `CC(C)(C)C1CCC2c3c([nH]c4ccccc34)C3C(=O)N(c4ccc(Cl)cc4)C(=O)C3C2C1` (stereo not given) was -6.1%.
Turning to `O=C1C(=C(c2ccc([N+](=O)[O-])cc2)N2CCOCC2)C(=O)c2ccccc21`, the growth inhibition is 6.45%.
Same read-out and setting: to `Clc1c(-c2ccccc2)oc2nc3ccccc3nc12` belongs 13.6%.
As for `CC(NC(=O)C(CC(=O)OCc1ccccc1)NC(=O)OCc1ccccc1)c1ccccc1` (stereo not given), the growth inhibition is 9.15%.
The same measure, in the same setting: to `CCC(C)(O)C(C)(O)CC` (stereo not given) belongs 15.4%; to `Cc1nc2ccccc2c(=O)n1NC(=O)c1ccccc1O`, -7.6%.
As to `COC1(C)CCC2(O)C(=O)OC3C(O)COC32O1` (stereo not given), the growth inhibition was 2.55%.
As to `CCOC(=O)c1ccc(NC(=S)NC(=O)c2cccc([N+](=O)[O-])c2)cc1`, the growth inhibition was 16.1%.
Turning to `C=CCOc1ccc(S(=O)(=O)c2ccc(OCC=C)cc2)cc1`, the growth inhibition is -2.55%.
As for `COc1cccc2c(Cl)c3ccc(Cl)cc3nc12`, the growth inhibition is 0.8%.
As to `CCN(CC)Cc1ccccc1CO`, the growth inhibition is 2.2%.
As for `NC(=O)NNC(=O)NC12CC3CC(CC(C3)C1)C2`, the growth inhibition was -10.2%.
As for `CCCCCCC(=O)OCC`, the growth inhibition was -4.7%.
Turning to `CCCCCCCCCCCCCCCCN` (tested in a mixture with another compound), the growth inhibition was 7.9%.
In the case of `Cc1c2c(cc3c1[nH]c1ccccc13)C(=O)c1ccccc1C2=O`, the growth inhibition is 75.8% (active).
As for `O=C1c2cc3c(cc2C(=O)c2[nH]c(=O)ccc21)CCCC3`, the growth inhibition is 16%.
For the molecule `COc1cc2c3c(c1)[nH]c(=S)n3C(=O)CS2`, the growth inhibition was -57.4%.
As to `Cc1cc([N+](=O)[O-])cnc1Cl`, the growth inhibition was -11.6%.
For the molecule `Clc1ccccc1/C=C(/c1ccccc1)c1ccccn1`, the growth inhibition was 23.3%.
The same measure, in the same setting: to `Nc1cnc(Nc2cccc3ccccc23)o1` belongs -14.1%.
Turning to `S=c1[nH]c2ccccc2n2cccc12`, the growth inhibition was 27.4%.
For the molecule `c1ccc(CCc2nccc3ccccc23)cc1`, the growth inhibition was -5.6%.
With `N#C/C(=C\Nc1ccccn1)C(=O)c1ccco1`, the growth inhibition was -19.6%.
Consider `CC/C(CC(=O)CCC(=O)Nc1ccccc1[N+](=O)[O-])=N/NC(=O)C[n+]1ccccc1`, for which the growth inhibition is -56.1%.

The values are drawn from PubChem BioAssay (NCI).
